Assay [1] in a line: inhibitors of TNFa-induced NFkB p65 translocation, primary screen, imaging, HUVEC, MLSMR starter and 10KST1 sets (AID 438;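 active means inhibition above 20% together with a positive visual image hit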;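 further: compound added about 3h40 before a 20 min TNFalpha stimulation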;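 on inhibition: signal is the nuclear over cytoplasmic p65 intensity ratio per well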). As to conditions: HUVEC TNFa-induced p65 nuclear translocation; cell count: measured here: nuclei count (cytotoxicity indicator), at 2.08 µM; inhibition: at 2 µM, stronger effect = higher value, 0% TNFa-plus-vehicle, 100% no-TNFa wells.
Assay [2] in a line: inhibitors of mutant huntingtin aggregation, primary screen, imaging, exon1htt(103Q)mCFP cells, high-content imaging (AID 483;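 active means visual image review flags a hit and inhibition of aggregation exceeds 20%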;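 further: compound exposure lasted 3 days before fixation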;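 on nuclei count: percent of the per-plate median nuclei count of sample wells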). As to conditions: exon1htt(103Q)mCFP cell line, aggregate imaging, at 2 µM; inhibition of aggregation: stronger effect = higher value; nuclei count: measured here: cell count, toxicity.
The nature of assay [3]: inhibitors of E-selectin induction by TNFa, primary screen, imaging, HUVEC, immunofluorescence, MLSMR starter and 10KST1 sets (AID 487;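 active means visually confirmed hit in the image check and inhibition above 20%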;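 on inhibition: signal is fraction of cell area covered by stained E-selectin grains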;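 on nuclei count: 100% = median nuclei count of all wells on the same plate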). Conditions: HUVEC TNFalpha-induced E-selectin immunofluorescence imaging, at 2 µM; inhibition: stronger effect = higher value; nuclei count: measured here: cell number, toxicity.
Assay [4] can be described thus: DUSP6 inhibitors restoring Erk phosphorylation by chemical complementation, primary imaging in DUSP6-transfected HeLa (AID 609;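 active means compounds giving at least 50% inhibition in the cell-based MKP-3 phosphatase rescue imaging test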;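 on inhibition: phospho-Erk level distribution per well compared with pooled transfected vehicle control wells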). As to conditions: HeLa MKP-3 transfected, phospho-Erk imaging KS statistic, at 10 µM, cells stimulated with TPA for 15 min.
Assay [5] deals with Dual specificity protein phosphatase 6 (Homo sapiens) (UniProt Q16828). The description is as above. Conditions: HeLa MKP-3 transfected, phospho-Erk imaging KS statistic; at 10 µM; stronger effect = higher value; cells stimulated with TPA for 15 min.
Chain of Dual specificity protein phosphatase 6 (Homo sapiens) (Q16828 whole entry, looked up): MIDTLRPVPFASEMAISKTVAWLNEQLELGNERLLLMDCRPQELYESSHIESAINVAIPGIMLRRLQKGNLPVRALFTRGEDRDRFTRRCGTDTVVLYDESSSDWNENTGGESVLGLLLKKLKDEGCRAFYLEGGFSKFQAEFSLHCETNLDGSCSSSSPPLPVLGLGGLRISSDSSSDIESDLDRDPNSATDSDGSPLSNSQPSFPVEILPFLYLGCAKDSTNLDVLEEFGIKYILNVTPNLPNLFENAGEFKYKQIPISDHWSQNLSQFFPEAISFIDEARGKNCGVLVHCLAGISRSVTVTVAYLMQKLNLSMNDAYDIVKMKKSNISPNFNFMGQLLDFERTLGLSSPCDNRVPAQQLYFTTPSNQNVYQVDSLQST
The target of assay [6] is Voltage-gated potassium channel subunit beta-2 (Rattus norvegicus) (UniProt P62483). In words: KvBeta enzyme negative modulators, primary screen, biochemical, NADPH fluorescence (AID 622;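 active means fluorescence slope higher than the sample average by over 3 SD, cut at about -0.22 in these data, passing the limit was not always enough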;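 further: slope of raw intensity against log time taken from 70 to 1610 s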). Conditions: recombinant KvBeta, 4-cyanobenzaldehyde reduction, at 10 µM, stronger effect = higher value.
Chain of Voltage-gated potassium channel subunit beta-2 (Rattus norvegicus) (P62483 whole entry, looked up): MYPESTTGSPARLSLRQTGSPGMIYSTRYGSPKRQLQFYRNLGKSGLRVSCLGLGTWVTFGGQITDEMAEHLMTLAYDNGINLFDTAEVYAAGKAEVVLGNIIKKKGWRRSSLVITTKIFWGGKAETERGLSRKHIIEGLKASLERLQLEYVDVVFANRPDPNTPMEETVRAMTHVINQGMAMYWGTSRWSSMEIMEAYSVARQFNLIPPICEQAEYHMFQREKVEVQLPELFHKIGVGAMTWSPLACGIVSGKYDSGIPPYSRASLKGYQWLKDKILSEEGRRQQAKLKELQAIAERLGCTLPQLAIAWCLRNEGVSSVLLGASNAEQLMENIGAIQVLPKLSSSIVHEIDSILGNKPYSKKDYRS
Assay [7] has the same target. As to the kind of experiment: KvBeta positive modulators, primary screen, biochemical, NADPH fluorescence (AID 623;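 active means NADPH fluorescence slope more negative than the mean of all samples by about 3 SD, 99.7% confidence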;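 further: fluorescence intensity change per second fitted from 20 to 320 s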). As to conditions: Recombinant KvBeta, NADPH fluorescence decrease slope, 10 min; at 10 µM; stronger effect = lower value.
In assay [8] the target is Muscarinic acetylcholine receptor M4 (Homo sapiens) (UniProt P08173). As to the kind of experiment: compounds altering M4/GIRK thallium flux, either direction, primary screen, M4 allosteric agonist project, cell-based, HEK293 M4/GIRK, BTC-AM (AID 625;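 active means fluorescence slope after compound addition differing from the mean of all tested samples at 99.7% confidence, mostly higher but some lower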;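 further: thallium influx through GIRK channels coupled to M4 in HEK293 cells with BTC-AM dye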). Conditions: at 10 µM, actives lie on both sides.
Chain of Muscarinic acetylcholine receptor M4 (Homo sapiens) (P08173 whole entry, looked up): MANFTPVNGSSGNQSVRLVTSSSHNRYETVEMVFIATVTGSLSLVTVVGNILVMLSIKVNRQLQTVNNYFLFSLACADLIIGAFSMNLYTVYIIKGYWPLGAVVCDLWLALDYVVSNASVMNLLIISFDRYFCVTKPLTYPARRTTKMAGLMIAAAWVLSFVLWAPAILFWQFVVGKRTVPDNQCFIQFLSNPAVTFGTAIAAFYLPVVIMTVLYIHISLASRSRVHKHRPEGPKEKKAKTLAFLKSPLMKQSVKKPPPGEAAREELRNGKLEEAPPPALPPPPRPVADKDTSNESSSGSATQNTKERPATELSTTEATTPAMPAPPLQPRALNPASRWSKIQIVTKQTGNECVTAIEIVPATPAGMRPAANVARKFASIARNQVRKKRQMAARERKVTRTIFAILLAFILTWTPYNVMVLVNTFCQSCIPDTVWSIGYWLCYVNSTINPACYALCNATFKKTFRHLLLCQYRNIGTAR
A short description of assay [9]: inhibitors of larval lipid processing in zebrafish, primary screen, whole organism, PED6 fluorescence, gall bladder and intestine (AID 686).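 Further: larvae 5 to 7 days old with five fish per well; signal comes from phospholipase A2 cleavage of quenched PED6 carried via bile; overnight exposure to compound and PED6 before scoring.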 Conditions: Zebrafish larvae PED6 lipid processing, fluorescence scoring; screened at 20 µM (by protocol).
The nature of assay [10]: inhibitors of Chlamydomonas gravitaxis, primary screen, whole organism, Chlamydomonas reinhardtii, WT vs cilia-less mutant, absorbance, 96-well (AID 463189;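 active means inhibition at or above 50% relative to wild type and mutant plate controls; inactive means inhibition below 50%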;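 further: 0% = wild type cc124 cells in DMSO and 100% = ciliumless bld1 mutant cells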). As to conditions: OD600 absorbance, 2 days, at 10 µM, stronger effect = higher value.
Assay [11] can be described thus: inhibitors of Sendai virus-induced IRF3 signaling, primary screen, TLR/RLR signaling modifier project, cell-based, Sendai virus stimulus, luciferase, 10K MLSCN set (AID 602276;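 active means inhibition at or above 50% at 10 µM; inactive means inhibition below 50%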;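 further: firefly luciferase from ISG56 promoter only with Renilla not read in this screen; 0% = Sendai virus plus DMSO and 100% = medium plus DMSO without virus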). As to conditions: HEK293 RL24 IRF3 luciferase reporter, at 10 µM, stronger effect = higher value.
Assay [12] can be described thus: inhibitors of poly I:C-induced TLR3 signaling, primary screen, cell-based, poly I:C stimulus, luciferase, 10K MLSCN set (AID 602277;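 active means inhibition of the reporter signal at or above 50%; inactive means inhibition below 50%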). As to conditions: HEK293-TLR3 RL24 IRF3 luciferase reporter, at 10 µM, stronger effect = higher value.
The mark [13] stands for this setting: measured here: cell density z-score.
[14] abbreviates: measured here: nuclear c-Myc green intensity z-score.
The mark [15] stands for this setting: measured here: nuclear pErk red intensity z-score, stronger effect = higher value.

Activity calls are given as the source filed them.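 How the source made its calls, unless noted: active means a full or partial loss of lipid-probe fluorescence in the fish gall bladder, intestine or both, judged by eye; inactive means no fluorescence loss, or compound toxic to the fish.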

In the case of `Clc1ccc(-n2ncc3c(NCCCn4ccnc4)ncnc32)cc1`, the cell count in assay [1] stood at 618. Further, the inhibition (usually the drop in the measured response relative to a control, in per cent) in [1] is -10.7% (inactive); in assay [3], -41.4% (inactive); in assay [5], 1.42% (inactive); in [10], -3.19% (inactive); in assay [11] it was -0.733% (inactive); in assay [12], -33.8% (inactive). In addition, in assay [2], the inhibition of aggregation is -16.9% (inactive). For the same molecule, the nuclei count was determined as 105% in assay [2] and 129% in [3]. The z-score is -0.368 in assay [4] (setting [13]), 0.856 in [4] (setting [14]) and 1.02 in [4] (setting [15]). Moreover, the fluorescence slope in assay [6] was -0.386 (inactive); in [8], 0.00622 (inactive). Besides, in assay [7], the NADPH fluorescence slope is -5.7e-05 (inactive). Besides, the outcome in assay [9] was inactive.

For `CCCCc1nc2n[nH]c(N)c2c2c1CCCC2`, in [1], the cell count is 512. In addition, the inhibition in [1] was -7.9% (inactive); in [3], -85.3% (inactive); in [5], 3.49% (inactive); in [10], 10.9% (inactive); in assay [11], -0.43% (inactive); in [12], 8.9% (inactive). Moreover, in [2], the inhibition of aggregation was -112% (inactive). Also, the nuclei count turned out to be 2.8% in assay [2] and 124% in assay [3]. The z-score is -0.979 in assay [4] (setting [13]), 1.39 in assay [4] (setting [14]) and 0.873 in [4] (setting [15]). Also, the fluorescence slope in [6] is -0.447 (inactive); in assay [8], 0.00605 (inactive). Further, in assay [7], the NADPH fluorescence slope is -0.000136 (inactive). Further, the molecule was classed as inactive in assay [9].

As for `N#CC1=C(N)N(c2ccccc2)C(c2ccccc2)C1(C#N)C#N` (configuration not stated), in assay [1], the cell count turned out to be 635. Moreover, the inhibition in assay [1] is -9.5% (inactive); in assay [3] it was 7.2% (inactive); in [5] it was -6.59% (inactive); in [10], 58.7% (active); in assay [11], 16.9% (inactive); in [12], 17.3% (inactive). For the same molecule, the inhibition of aggregation in assay [2] is -8% (inactive). Also, the nuclei count came out at 97.6% in assay [2] and 132% in assay [3]. Moreover, the z-score in [4] (setting [13]) was 0.909; in assay [4] (setting [14]) it was -0.703; in assay [4] (setting [15]), 1.5. The fluorescence slope was -0.346 (inactive) in assay [6] and 0.00486 (inactive) in assay [8]. The NADPH fluorescence slope in [7] is -7.8e-07 (inactive). In addition, the call in assay [9] was inactive.

Turning to `N#C/C(C(=O)NCc1ccco1)=C1/SC(Cc2ccc(F)cc2)C(=O)N1c1ccccc1` (configuration not stated), the cell count in assay [1] turned out to be 598. For the same molecule, the inhibition in assay [1] was 4.7% (inactive); in assay [3], -13.2% (inactive); in [5], -2.09% (inactive); in assay [10] it was -7.54% (inactive); in [11] it was 11.5% (inactive); in assay [12], 20.4% (inactive). The inhibition of aggregation in [2] was -63.4% (inactive). The nuclei count worked out at 75.6% in assay [2] and 108% in assay [3]. Besides, the z-score in assay [4] (setting [13]) was 0.348; in assay [4] (setting [14]), 0.139; in assay [4] (setting [15]), 0.51. The fluorescence slope in [6] is -0.437 (inactive); in [8], 0.00419 (inactive). The NADPH fluorescence slope in assay [7] was -2.8e-05 (inactive). For the same molecule, in assay [9], the outcome was “inactive; toxic”.

For the molecule `Cn1c(=O)n(Cc2ccccc2)c(=O)c2c1nc(NCC1CCCO1)n2Cc1ccccc1` (configuration not stated), in [1], the cell count was determined as 665. The inhibition is -8% (inactive) in [1]; -41.8% (inactive) in assay [3]; -5.95% (inactive) in assay [5]; -18.5% (inactive) in assay [10]; -5.28% (inactive) in assay [11]; -6.2% (inactive) in assay [12]. Also, the inhibition of aggregation in [2] was -1.5% (inactive). Further, the figures for the nuclei count in assay [2] and in [3] were 104% and 102%, respectively. Also, the z-score in assay [4] (setting [13]) is -3.11; in [4] (setting [14]) it was 0.807; in assay [4] (setting [15]) it was -1.47. The fluorescence slope was -0.509 (inactive) in assay [6] and 0.00514 (inactive) in assay [8]. Further, the NADPH fluorescence slope in [7] is -0.000124 (inactive). Also, the molecule was called inactive in [9].

With `COC(=O)C(NC(C)=O)(Nc1nc2ccc(S(C)(=O)=O)cc2s1)C(F)(F)F` (configuration not stated), the cell count in assay [1] came out at 473. Moreover, the inhibition in assay [1] was -7.9% (inactive); in assay [3], -30.1% (inactive); in [5], 7.42% (inactive); in [10], -13% (inactive); in [11], -0.421% (inactive); in assay [12], 13.8% (inactive). Also, the inhibition of aggregation in [2] was 3.4% (inactive). In addition, the figures for the nuclei count in [2] and in assay [3] were 102% and 97.4%, respectively. Further, the z-score was -0.876 in assay [4] (setting [13]), 0.631 in assay [4] (setting [14]) and 0.313 in assay [4] (setting [15]). The fluorescence slope in assay [6] was -0.51 (inactive); in [8] it was 0.00507 (inactive). Further, the NADPH fluorescence slope in assay [7] is -1e-05 (inactive). Also, the molecule was classed as inactive in [9].
